Experimental data taken from PubChem BioAssay AID1619 (SRMLSC, 2009).
The campaign covered roughly 220,000 compounds. About 830 (0.38%) were called active.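 The calls were made as follows: active = compound inhibiting the enzyme by more than half at any dose during confirmatory dose-response retesting; inconclusive = strong single-dose inhibitors picked by rank but not retested; inactive = the rest.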 A selection follows. Results with a measured potency or affinity are listed apart.

molecular target: Leucine aminopeptidase (Plasmodium falciparum (isolate 3D7)) (UniProt Q8IL11); test: P. falciparum M17LAP inhibitors, primary screen, biochemical, fluorogenic H-Leu-NHMec substrate, 1536-well (AID 1619); details: recombinant M17LAP, H-Leu-NHMec fluorogenic kinetic assay; at 30 µM; active compounds read high;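 also: plate controls were full reaction with DMSO carrier for no effect and no enzyme background for full effect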
Sequence (Q8IL11 whole entry, looked up): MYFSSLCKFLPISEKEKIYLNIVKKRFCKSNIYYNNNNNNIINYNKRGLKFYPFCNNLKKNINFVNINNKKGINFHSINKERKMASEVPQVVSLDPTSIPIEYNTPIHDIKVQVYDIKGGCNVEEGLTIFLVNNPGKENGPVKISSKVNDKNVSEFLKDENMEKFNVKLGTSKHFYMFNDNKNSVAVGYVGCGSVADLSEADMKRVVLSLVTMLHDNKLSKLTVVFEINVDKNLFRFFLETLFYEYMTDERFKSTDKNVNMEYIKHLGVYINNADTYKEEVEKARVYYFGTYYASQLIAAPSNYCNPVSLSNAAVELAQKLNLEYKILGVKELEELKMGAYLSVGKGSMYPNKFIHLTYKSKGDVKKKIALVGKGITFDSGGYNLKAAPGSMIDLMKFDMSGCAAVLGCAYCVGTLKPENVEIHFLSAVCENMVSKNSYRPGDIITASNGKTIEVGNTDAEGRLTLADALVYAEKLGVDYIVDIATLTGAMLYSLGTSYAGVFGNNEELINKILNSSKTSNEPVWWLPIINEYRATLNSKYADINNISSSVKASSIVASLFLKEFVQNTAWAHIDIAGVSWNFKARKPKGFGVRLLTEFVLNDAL

inhibition, inactive:
CCn1c(SCC(=O)N(C)c2c(N)n(Cc3ccccc3)c(=O)[nH]c2=O)nc2ccccc21 -11.8%, Cc1c(C(=O)NCc2ccccc2)c(-c2ccccc2)nn1-c1ccccc1 6.71%, O=C(COc1ccccc1Cl)N1CCN(c2ncccn2)CC1 5.76%, O=C(O)CSc1nc(C(F)(F)F)cc(=O)n1-c1ccccc1 -6.87%, COCCCNC(=O)c1ccc(Cn2c(=O)c3ccccc3n(CC(=O)NCc3ccco3)c2=O)cc1 -3.96%, CCN(CC)c1ccc(NC(=O)CSc2nc3ccccc3c(=O)n2-c2cc(S(=O)(=O)N(C)C)ccc2C)cc1 -13%, Clc1ccccc1Nc1ncnc2c1nnn2Cc1ccccc1 5.79%, CC(=O)Oc1ccc(C(=O)[C@H]2[C@H]3C(=O)N(c4ccc(C)cc4)C(=O)[C@H]3[C@@H]3C=CC=NN32)cc1 14.6%, COc1ccccc1CNc1ncnc2nc[nH]c12 6.16%, c1ccc(CNc2ncnc3nc[nH]c23)cc1 45.1%, COc1cc2c(cc1OC)CN(C(=S)Nc1ccc(Cl)cc1)CC2 1.81%, CC1CN(C(=O)N2CCOCC2)CCN1C(=O)N1CCOCC1 (stereo not drawn) -0.08%, CCOC(=O)c1cc(-c2csc(-c3ccc(C(F)(F)F)cc3)n2)on1 -0.99%, C=CCNC(=O)/C(=C\C=C\c1ccccc1)NC(=O)c1ccccc1Cl -0.22%, O=C(NCCCO)/C(=C\C=C\c1ccccc1)NC(=O)c1ccccc1Cl 18.5%, CCc1ccc(C(=O)CSc2nc3cc(S(=O)(=O)N4CCOCC4)ccc3n2CC)cc1 16.6%, O=C(CCSc1ccccc1)NCCSCc1ccco1 22.2%, Cc1oc2c(C)c(O)ccc2c(=O)c1-c1nncn1-c1ccccc1 5.69%, CCOC(=O)c1oc2c(C)c(O)ccc2c(=O)c1-c1nncn1-c1ccccc1 17.4%, CSc1cccc(NC(=O)C2CCN(S(=O)(=O)c3ccc(F)cc3)CC2)c1 -0.52%, COc1cccc(C(=O)NCC2CCN(c3ccc(S(=O)(=O)N4CCOCC4)cc3)CC2)c1 4%, CN(C)S(=O)(=O)c1ccc(C(=O)NC(=O)CSc2ccccc2)cc1 6.97%, CC1=NNC(=O)C1CC(=O)N/N=C/c1ccncc1 (stereo not drawn) -2.88%, CC1=NNC(=O)C1CC(=O)N/N=C/c1cccs1 (stereo not drawn) 5.62%, CC1=NNC(=O)C1CC(=O)N/N=C/c1ccc(C)o1 (stereo not drawn) 5.16%, C/C(=N\NC(=O)C1=NNC(=O)C1C)c1cccs1 (stereo not drawn) 24.2%, Cc1ccc(/C=C/C(=O)NCCCc2ccccc2)cc1 -0.31%, CCc1ccccc1NC(=O)CC1S/C(=N\c2nccs2)N(CC)C1=O (stereo not drawn) 0.04%, CCc1cc2cc3c(cc2nc1SCC(=O)Nc1cc(C)on1)OCO3 7.57%, COc1ccc2cc(C)c(SCC(=O)Nc3cc(C)on3)nc2c1 -7.8%, Cc1ccc2cc(C)c(SCC(=O)Nc3ccc(S(=O)(=O)N4CCCC4)cc3)nc2c1 -14.9%, CCc1cc2ccc(C)cc2nc1SCC(=O)Nc1c[nH]c(=O)[nH]c1=O 21.2%, CCc1ccc2c(c1)cc(C)c1nnc(SCC(=O)Nc3cc(OC)c(OC)cc3C(=O)O)n12 7.71%, CCc1cc2cc3c(cc2nc1SCC(=O)Nc1nccs1)OCO3 -1.06%, CCc1cc2ccc(C)cc2nc1SCC(=O)Nc1cc(C)on1 -2.5%, COc1cc(NC(=O)CSc2nnc3c(C)cc4c(C)ccc(C)c4n23)c(C(=O)O)cc1OC 3.38%, Cc1ccccc1OCCCCn1c(CO)nc2ccccc21 5.4%, CN(Cc1ccccc1)C(=O)Cn1c(=O)oc2cc(S(=O)(=O)NCc3ccccc3)ccc21 -8.79%, Nc1cc(=O)[nH]c(SCC(=O)Nc2ccc(S(=O)(=O)N3CCCCC3)cc2)n1 10.7%, CCOc1ccc(N2C(=O)CC(NCCc3ccncc3)C2=O)cc1 (stereo not drawn) 3.75%, CN1CC(=O)N(CCOc2ccccc2)C1=O 5.27%, CN1CCN(c2ccccc2NC(=O)c2cccc([N+](=O)[O-])c2)CC1 -3.18%, C/C(=N/NC(=O)Cn1nc2ccccc2n1)c1ccc(F)cc1 13.8%, CC(C)c1nc(SCC(=O)N2CCCc3ccccc32)c2c(=O)n(C)c(=O)n(C)c2n1 -8.79%, Cc1c(CN2CCC(CO)(CC3CCCCO3)CC2)cnn1C (stereo not drawn) -3.19%, Cc1ccc(OCC(=O)N2N=C(C(F)(F)F)CC2(O)C(C)(C)C)cc1C (stereo not drawn) -0.9%, CCCCSc1nc(O)cc(=O)n1CC 16%, Cc1ccc(S(=O)(=O)Nc2nc(C)c(C(=O)NN)s2)cc1 18.9%, CCOC(=O)c1sc(NS(=O)(=O)c2ccccc2)nc1C 23.4%, Cc1ccc(C(=O)Nc2ccc(F)cc2)o1 7.81%, O=C(Nc1ccc2c(c1)OCCO2)C1CC1c1ccccc1 (stereo not drawn) -1.74%, CC1=C(C)CC(C(=O)Nc2ccc3c(c2)OCO3)C(C(=O)O)C1 (stereo not drawn) 8.14%, O=C(Nc1ccc2c(c1)OCCO2)NC1CCCCC1 53.6%, O=C(O)CCNc1ccc2c(c1)OCCO2 13.7%, O=C(Nc1ccc2c(c1)OCCO2)C1CCC1 -5.9%, O=C(O)CCCCCNS(=O)(=O)c1ccc2c(c1)OCCO2 -3.71%, O=C(c1cc(-c2ccc(F)cc2)on1)N1CCCc2ccccc21 1.4%, CCCCOCCCNC(=O)C1CCCCC1 -2.13%, C=CCn1cnc2c(nnn2-c2ccc(Cl)cc2)c1=O 1.25%, Cc1c(Cl)cccc1NC(=O)CSC(N)=O 3.23%, Cc1c(Cl)cccc1NC(=O)CSCC(N)=O -1.74%, CCCCc1ccc(NC(=O)CC(C)=O)cc1 7.92%, O=C(CSCc1cc(=O)[nH][nH]1)Nc1ccc(F)cc1 5.96%
